PLK1 PBD block = inhibitors of human PLK1 polo-box domain binding | 2.8% of 360,000 active | Plk1 PBD binding of FITC phosphopeptide, fluorescence polarization | P53350 | Potency, µM, for inactives: max response, negative = inhibition, most hits filed as inhibitors; note: series mostly up to about 57 µM; nearly all actives have a fitted effect of over 65% in size
VDR inh = inhibitors of human vitamin D receptor | P11473 | VDR-SRC2-3 peptide fluorescence polarization, 2 h | Potency, µM, without a hit: max response, negative = inhibition, hits mostly inhibitors | 0.93% of 400,000 active
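Fluorescence polarization assay measuring small-molecule disruption of VDR binding to the coregulator peptide SRC2-3. Compounds were pin-transferred (23 nl) into the reagent mix and incubated 2 h at room temperature before reading.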
KAT2A inh = GCN5L2 (KAT2A) acetyltransferase inhibition; Q92830; GCN5L2 HAT assay, ThioGlo1 CoA-SH fluorescence; 0.21% of 390,000 active; Potency, µM (highest dose often 58.9 µM), inactives show at the highest dose activity change, negative = inhibition, most hits filed as inhibitors
Target sequence (Q92830 whole entry, looked up): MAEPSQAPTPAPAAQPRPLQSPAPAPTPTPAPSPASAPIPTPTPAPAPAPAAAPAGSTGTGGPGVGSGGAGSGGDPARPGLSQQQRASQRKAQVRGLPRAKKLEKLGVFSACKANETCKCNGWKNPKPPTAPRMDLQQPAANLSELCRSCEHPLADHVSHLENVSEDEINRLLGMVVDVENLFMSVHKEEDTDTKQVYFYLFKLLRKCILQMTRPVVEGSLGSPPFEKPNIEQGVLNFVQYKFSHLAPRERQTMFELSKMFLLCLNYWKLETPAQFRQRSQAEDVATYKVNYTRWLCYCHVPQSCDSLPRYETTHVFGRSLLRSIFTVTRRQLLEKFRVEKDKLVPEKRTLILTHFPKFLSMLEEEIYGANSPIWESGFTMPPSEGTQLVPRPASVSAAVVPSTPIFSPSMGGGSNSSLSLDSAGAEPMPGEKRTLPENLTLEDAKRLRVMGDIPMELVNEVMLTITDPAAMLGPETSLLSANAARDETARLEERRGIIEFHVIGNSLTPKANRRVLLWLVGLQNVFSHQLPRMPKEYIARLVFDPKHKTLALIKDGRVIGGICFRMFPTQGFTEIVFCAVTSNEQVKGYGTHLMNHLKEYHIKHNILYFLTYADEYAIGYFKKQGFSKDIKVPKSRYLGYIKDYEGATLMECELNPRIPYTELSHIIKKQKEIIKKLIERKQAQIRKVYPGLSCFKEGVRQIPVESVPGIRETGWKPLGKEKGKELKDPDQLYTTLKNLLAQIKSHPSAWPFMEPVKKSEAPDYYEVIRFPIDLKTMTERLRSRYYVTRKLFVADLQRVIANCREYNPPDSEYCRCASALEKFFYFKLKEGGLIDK
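GCN5L2 (20nM final) in 50mM HEPES, 0.1mM EDTA pH 7.5, 0.01% Tween-20 was preincubated 15 min at room temperature with compound, then given ThioGlo1 (50uM), H3(1-25) peptide (75uM) and acetyl-CoA (70uM); CoA-thiol fluorescence (Ex340/Em540) was read at 0 and 20 min.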
DT40 TDP1 no CPT = qHTS for Inhibitors of human tyrosyl-DNA phosphodiesterase 1 (TDP1): qHTS in cells in absence of CPT. 15% of 420,000 active. DT40 Tdp1-/- hTDP1 cells, no CPT, ATP luminescence, 48 h. Potency, µM (doses to about 46.2 µM), inactives show top-dose activity change, negative = growth inhibition, actives largely listed as inhibitors; note: nearly all actives have a fitted effect of over 55% in size
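Luminescent ATP content (CellTiter-Glo) served as the growth readout. Knockout chicken DT40 cells expressing human TDP1 were exposed to compounds without camptothecin for a minimum 48 hr at 37 °C.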
DT40 TDP1 CPT = growth inhibition of DT40 Tdp1-/-;hTDP1 cells with camptothecin (screen for TDP1 inhibitors). chicken DT40 Tdp1-/-;hTDP1 cells + 20 nM CPT, ATP luminescence, 48 h. 12% of 420,000 active. Potency, µM (titrated, usually from 46.2 µM), for inactives: at the top dose activity change, negative = growth inhibition, actives largely listed as inhibitors. AID 686979; note: nearly all actives have a fitted effect of over 55% in size
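Chicken DT40 Tdp1-/- cells stably complemented with human TDP1 were seeded at 400 cells/well in medium containing 20 nM camptothecin, exposed to pin-transferred compounds, and grown at 37 °C for at least 48 hr. Viability was read as ATP luminescence.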
TDP1 inh = TDP1 (human) enzyme inhibition. Q9NUW8. recombinant TDP1, AlphaScreen DNA substrate cleavage. Potency, µM (titrated, usually from 130 µM), inactives show top-dose activity change, negative = inhibition, actives largely listed as inhibitors. 0.28% of 350,000 active; note: nearly all actives have a fitted effect of over 40% in size
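Enzyme-compound mixtures sat 15 min at room temperature, followed by a 5 min reaction with 15 nM final substrate and 10 min with AlphaScreen beads. Recombinant human Tdp1 was used at 1 nM final.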
Active calls of the source: *; ? = inconclusive; . = no result given; ! = not confirmed by another sample; [ ] = another dose, or the depositor's remark. A selection: hits, their analogues and other compounds. The true share with any hit is near 18%. Calls come from the whole dose curve; as a rule, active = well fitted curve in the direction sought with a large enough effect; inconclusive = small, poorly fitted or top-dose-only effect, or another doubt; inactive = no such curve, though single readings can be large; an effect the other way counts as inactive or inconclusive. % is set by controls: 0 for no effect and ±100 for the full control effect; potency is the fitted concentration of half-maximal effect.

SMILES	PLK1 PBD block	VDR inh	KAT2A inh	DT40 TDP1 no CPT	DT40 TDP1 CPT	TDP1 inh
CCC(C)(C)NC(=O)C(c1ccccc1)N(Cc1cccs1)C(=O)Cn1nnc2ccccc21 (stereo not given)	3%	-4%	.	?	18µM*	.
CC(C)C(NC(=O)c1ccc(C(C)(C)C)cc1)C(=O)Nc1ccc(N2CCOCC2)cc1 (stereo not given)	-5%	20%	-13%	?	?	1%[56.1 µM]
Cc1ccccc1C(c1c(C)n(C)n(-c2ccccc2)c1=O)c1c(C)n(C)n(-c2ccccc2)c1=O	.	6%	-7%	.	.	.
CC(C)Oc1ccc(C(=O)Nc2ccc3oc(-c4ccncc4)nc3c2)cc1	.	-4%	19%	-12%	-19%	1%[12.3 µM]
COC(=O)c1cccc(C(=O)NCc2nc(-c3cccc(NC(=O)c4ccoc4C)c3)oc2C)c1	.	.	.	21µM*	-6%[9.04 µM]	.
COc1ccc2c(=O)c(C(=O)NCCc3ccccc3)c[nH]c2c1	5%	-1%	0%	?	16µM*	.
CCN(CC)C(=O)c1ccc(S(=O)(=O)N2CCC(c3nc4ccccc4s3)CC2)cc1	-4%	-9%	-2%	10µM*	7.3µM*	2%
CCC1CN(C(=O)N2CCC(C(=O)NCc3cccs3)CC2)c2cc(C)ccc2O1 (stereo not given)	.	8%	-8%	23µM*	18µM*	1%
COc1cccc(CNS(=O)(=O)c2c(C)[nH]c(C)c2C(=O)N2CCCCC2)c1	30µM*	?	-6%	?	26µM*	7%
CCOC(=O)Cc1csc(NC(=S)NC(=O)c2cc(OC)c(OC)c(OC)c2)n1	-12%	-12%	2%	12µM*	?	8%
COc1ccccc1CCNC(=O)C(=O)NCC(c1cccnc1)N1CCN(c2ccccc2)CC1 (stereo not given)	.	2%	-3%	12µM*	12µM*	6%
c1ccc(-c2nnc3nc(N4CCCCC4)nc(N4CCCCC4)n23)cc1	-6%	-21%	.	15µM*	18µM*	.
CCOC(=O)c1cccc(NC(=O)c2cnc3sc(N4CCOCC4)nn3c2=O)c1	.	5%	5%	?	?	5%
C[C@@]12C(=O)N(Cc3ccc(-c4ccccc4)cc3)CC(=O)N1[C@H](/C=C/c1ccccc1)[C@@H]1C(=O)N(c3ccccc3)C(=O)[C@@H]12	-14%	-19%	-16%	23µM*	?	.
COc1ccc2[nH]c(=O)c(CN(c3ccccc3)S(=O)(=O)c3ccccc3)cc2c1	1%	4%	-6%	21µM*	?	3%
COC(=O)C[C@@H]1C[C@@H]2c3cc(NS(=O)(=O)c4ccccc4)ccc3O[C@@H]2[C@@H](CO)O1	-4%	.	.	?	?	.
COc1ccccc1OCCn1c(CCNC(=O)C2CCCCC2)nc2ccccc21	.	-17%	.	?	?	-5%
COc1ccc(COC(=O)Oc2ccc(CNC(C)=O)cc2OC)c([N+](=O)[O-])c1	3%	15%	-3%	0%	-18%	3%
FC(F)(F)Oc1ccccc1C(c1nnnn1-c1ccc2c(c1)OCCO2)N1CCN(C/C=C/c2ccccc2)CC1 (stereo not given)	2%	.	.	15µM*	?	.
COC(=O)c1cc2sccc2n1Cc1nc(-c2ccc(C)cc2)oc1C	.	-4%	-11%	-4%	-8%	-3%
Cc1ccc(C(=O)NCCc2ccc(Cl)cc2)cc1-n1c(C)nc2cccnc21	.	15%	1%	23µM*	?	3%
Cc1cc(N2CCN(C(=O)c3ccco3)CC2)nc(-c2ccccc2)n1	-10%	7%	-13%	18µM*	?	2%
CCOC(=O)c1c(C)oc2nc(C)nc(NCc3ccc(F)cc3)c12	.	13%	-3%	16µM*	?	-3%
CCOC(=O)Cn1c(=O)n(C2CCCCC2)c2nc(-c3c(F)cccc3Cl)nc(C(N)=O)c21	.	3%	-29%	.	.	5%
COc1cc(NC(=O)Cn2c(=O)oc3cc(S(=O)(=O)N4CCCCCC4)ccc32)cc(OC)c1	.	10%	-1%	21µM*	15µM*	3%
SMILES	PLK1 PBD block	VDR inh	KAT2A inh	DT40 TDP1 no CPT	DT40 TDP1 CPT	TDP1 inh
Cc1ccc(S(=O)(=O)N(CC(=O)Nc2cccnc2)c2cccc(Br)c2)cc1	-10%	11%	-16%	16µM*	?	1%
CC(=O)Nc1nc2n(n1)C(c1ccc(F)cc1)C=C(c1ccccc1)N2 (stereo not given)	-24%	-4%	?	18µM*	?	12%
COc1cc2cc[n+](Cc3ccc([N+](=O)[O-])cc3)cc2cc1OC	-9%	27%	-25%	?	18µM*	.
O=C(/C=C/c1ccccc1)c1ccc2c(c1)OCO2	-8%	?	-5%	?	18µM*	.
COc1ccc(CNC(=O)COc2cc3c(c4oc(=O)cc(C)c24)CCC(C)(C)O3)cc1	-5%	-4%	-2%	?	?	.
COc1ccccc1NC(=O)Cn1cc(C(=O)c2ccco2)c2ccccc21	-7%	-9%	-13%	-10%	-5%	0%
COC(=O)c1c(C)[nH]c(C(=O)CSc2ncnc3sc(-c4ccccc4)cc23)c1C	-6%	-1%	1%	16µM*	18µM*	5%
COCC(=O)N1CCC(n2nccc2NC(=O)c2ccccc2OC)CC1	-6%	-11%	-6%	-7%	-5%	6%
CCOc1ccc(CCNC(=O)c2cc(-c3ccccc3)c(N3CCOCC3)s2)cc1	-24%	-25%	.	29µM*	?	.
CC(=O)NCCCN(Cc1ccc(Cl)c(Cl)c1)c1ccc(Br)cn1	.	-23%	.	?	?	.
COc1ccc(-c2ccc(/C=C3\C(=O)N(c4ccccc4)N=C3c3ccccc3)o2)c([N+](=O)[O-])c1	?	-6%	-4%	21µM*	?	7%
O=C(NCc1ccncc1)Nc1ccc(Cc2ccc(NC(=O)NCc3ccncc3)cc2)cc1	-2%	.	.	10µM*	?	.
CCCCCCN1CCN(C2CN(Cc3cn(Cc4cccc(Cl)c4)nn3)S(=O)(=O)C2)CC1 (stereo not given)	-17%	.	.	?	18µM*	.
O=C1/C(=N\S(=O)(=O)c2cccs2)C([n+]2ccc(CCCc3ccccc3)cc2)=C([O-])c2ccccc21	-13%	0%	-4%	-29%	-12%	1%
Cc1cccc(OCCN2C(=O)C(=O)c3cc(C)ccc32)c1	-25%	71µM*	-2%	0.46µM*	0.37µM*	6%

Assay outcomes: PubChem, National Center for Advancing Translational Sciences (NCATS)
